Laboratory results from publication PMC4336329 (PLoS ONE, 2015).
Screen size: about 310,000 compounds; about 14,000 (4.5%) showed an effect of 50% or more. Effects have a minus sign here. Many of the other results were omitted from the sample, so strong results are more common in it than they were.

Target: human ether-à-go-go-related gene (hERG) potassium channel (human, UniProt Q12809)
Assay: primary screen, population patch clamp on CHO cells stably expressing hERG; higher = less effect of the substance
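Also: peak tail current of the secondary pulse compared with the same well before compound.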

Chain of human ether-à-go-go-related gene (hERG) potassium channel (Q12809 whole entry, looked up): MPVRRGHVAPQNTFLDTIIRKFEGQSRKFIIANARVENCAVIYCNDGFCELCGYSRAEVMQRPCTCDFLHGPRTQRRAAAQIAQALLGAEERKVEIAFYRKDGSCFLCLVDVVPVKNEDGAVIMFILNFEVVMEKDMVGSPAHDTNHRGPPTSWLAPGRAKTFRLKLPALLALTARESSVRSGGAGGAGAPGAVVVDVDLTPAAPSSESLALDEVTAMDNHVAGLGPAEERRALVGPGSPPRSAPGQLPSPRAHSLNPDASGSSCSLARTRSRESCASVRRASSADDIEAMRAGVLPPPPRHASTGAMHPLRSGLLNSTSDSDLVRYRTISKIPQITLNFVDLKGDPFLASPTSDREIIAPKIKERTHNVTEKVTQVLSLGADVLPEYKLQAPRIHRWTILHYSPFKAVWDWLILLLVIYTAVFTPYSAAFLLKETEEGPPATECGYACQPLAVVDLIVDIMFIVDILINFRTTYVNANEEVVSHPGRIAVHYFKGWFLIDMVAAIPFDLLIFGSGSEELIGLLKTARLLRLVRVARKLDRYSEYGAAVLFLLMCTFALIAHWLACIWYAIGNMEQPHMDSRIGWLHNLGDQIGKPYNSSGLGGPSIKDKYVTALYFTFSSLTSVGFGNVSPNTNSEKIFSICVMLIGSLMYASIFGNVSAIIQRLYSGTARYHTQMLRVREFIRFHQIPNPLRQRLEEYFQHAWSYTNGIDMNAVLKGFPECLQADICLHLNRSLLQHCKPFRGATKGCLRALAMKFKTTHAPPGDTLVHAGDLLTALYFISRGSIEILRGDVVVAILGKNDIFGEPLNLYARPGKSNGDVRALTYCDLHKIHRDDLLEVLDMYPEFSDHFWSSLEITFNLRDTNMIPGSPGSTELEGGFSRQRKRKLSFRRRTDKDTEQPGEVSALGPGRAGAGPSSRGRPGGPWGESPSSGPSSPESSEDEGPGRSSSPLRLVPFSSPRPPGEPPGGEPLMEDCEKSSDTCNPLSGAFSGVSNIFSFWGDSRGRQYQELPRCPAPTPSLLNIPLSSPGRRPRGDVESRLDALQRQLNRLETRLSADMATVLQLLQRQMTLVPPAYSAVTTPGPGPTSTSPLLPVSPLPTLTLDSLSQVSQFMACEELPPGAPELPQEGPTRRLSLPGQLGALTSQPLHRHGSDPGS

SMILES | hERG current change (%, negative = inhibition) at 10uM [%]
Nc1nccnc1C(=O)OCC(=O)Nc1ccc2[nH]c(=O)[nH]c2c1 | 17
CCn1c(SCC(=O)c2ccc(Cl)cc2)nnc1-c1cccs1 | -10.8
CCN(CC)c1nc(C(N)=O)cc(-c2ccccc2)n1 | -0.608
CC(CN1CCCCC1)OC(=O)/C=C/c1ccccc1.Cl (stereo not drawn) | -71
Cc1ccc2[nH]c(=O)c(CN(CCc3ccccc3)Cc3nnnn3CC3CCCO3)cc2c1 (stereo not drawn) | -16
CCOC(=O)N1CCC(NC(=O)c2cc(S(=O)(=O)N3CCC4(CC3)OCCO4)ccc2F)CC1 | -6.9
O=C(NCCc1ccccc1F)C1CCC(=O)N(Cc2ccc(Cl)cc2)C1 (stereo not drawn) | -32.5
O=C(OCC(=O)c1ccc([N+](=O)[O-])cc1)/C(=C/c1ccc(Cl)cc1)NC(=O)c1ccccc1 | -63.3
CCSc1nnc(CNc2ccc(F)cc2)n1CC1CCCO1 (stereo not drawn) | -15.1
NC(=O)c1ccc(Oc2ncc(C(F)(F)F)cc2Cl)cc1 | -3.77
COCc1ccccc1C1=CC(=O)C[C@H](c2ccc(OC)cc2)C1 | -12.3
CCC1(c2ccccc2)NC(=O)N(CC(=O)c2ccc3c(c2)OCO3)C1=O (stereo not drawn) | -4.15
Cc1cc(C(=O)NCCC(c2ccccc2)c2ccccc2)c(C)o1 | -17.5
Cc1cc(Cl)ccc1C(=O)C1CCCN(C(=O)c2nonc2C)C1 (stereo not drawn) | -26.3
CCn1cc(C(=O)O)c(=O)c2cc(F)c(N/N=C/c3ccccc3[N+](=O)[O-])cc21 | -51.2
COc1ccccc1CCC(=O)N1CCC(n2nccc2NC(=O)C2CCOC2)CC1 (stereo not drawn) | 23.1
CCOc1ncccc1C(=O)OCC(=O)c1ccccc1Br | 0.975
COc1ccc(C(CNC(=O)C(CCSC)NC(=O)c2ccccc2Cl)N2CCCC2)cc1 (stereo not drawn) | -34.9
C=CCCC1(C)C(=O)N(c2ccccc2)c2ccccc21 (stereo not drawn) | -3.56
CC(NC(=O)CN(C)Cc1ccc(Br)cc1)c1ccccc1 (stereo not drawn) | -19.3
CCOC(=O)C1CCN(S(=O)(=O)c2ccc3oc(=O)ccc3c2)CC1 | -77
CC(CN1CCC(n2nccc2NC(=O)C2CCCC2)CC1)c1ccccc1 (stereo not drawn) | -24
O=C(O)c1ccc(CS(=O)(=O)c2c(Cl)cccc2Cl)o1 | 19
Cc1oc(-c2cccs2)nc1CN1CCC(c2ccccc2)CC1 | -66.5
O=C(Nc1ccc(Cl)cc1)c1cc2c(cc1O)[nH]c1ccccc12 | 21
CC(C)C(=O)Nc1ccc(NC(=O)c2ccc3c(c2)OCO3)cc1 | 10.2
COc1cc(NC(=O)c2ccnc(N)c2)cc(C(=O)Nc2cccc(C(F)(F)F)c2)c1 | -31.3

SMILES | hERG current change (%, negative = inhibition) at 10uM [%]
Cc1cccc(S(=O)(=O)N2CCC(CO)(Cc3ccccc3)CC2)c1 | -2.74
COc1cccc(N2CCN(C(=O)CC(C)(C)CC3=NS(=O)(=O)c4ccccc4N3)CC2)c1 | -6.09
Cc1ccc(CNC(=O)c2cc(-c3ccccc3)nn2CC2CC(c3cccc([N+](=O)[O-])c3)=NO2)cc1 (stereo not drawn) | -8.09
COc1ccccc1NC(=O)C(C)Sc1nc2ccccc2c(=O)n1CC1CCCO1 (stereo not drawn) | -37.2
CN(C)C(=O)Oc1cccc(OCc2n(C)c3ccccc3[n+]2C)c1.[Cl-] | 14.7
Cc1c(O)ccc2c(CN3CCN(C/C=C/c4ccccc4)CC3)cc(=O)oc12 | -64.1
O=C(Nc1cc([N+](=O)[O-])ccc1Cl)C1CC1 | 14.1
COc1ccc(NC(=O)CCC(=O)Nc2nnc(CC(C)C)s2)cc1Cl | 20
c1cnc2ccc(C(c3nnnn3C3CCCCC3)N3CCN(C4CCCCC4)CC3)cc2c1 (stereo not drawn) | -78.8
COc1cccc(CNc2nc3nc(C)c(Cl)c(C)n3n2)c1 | -57.9
CC(C)(C)C1CCC(OC(=O)C[N+]2(C)CCCCC2)CC1.[I-] (stereo not drawn) | 23.1
COc1ccccc1Oc1ccc(S(=O)(=O)N2CCCC2)cc1 | -77.3
N#CCc1c(C#N)c(N)nc(N2CCCC(CO)C2)c1C#N (stereo not drawn) | 1.82
CCOC(=O)/C=C1\SCC(=O)N1CC(=O)NC(C)c1ccccc1 (stereo not drawn) | -15.2
Fc1ccc2c(-c3cccc(C(F)(F)F)c3)c(-c3ccccc3)ncc2c1 | 14.1
Cc1cc(C)nc(NS(=O)(=O)c2ccc(NC(=O)c3ccc4c(c3)OCO4)cc2)n1 | -0.197
Cc1cc(C)cc(NC(=O)COC(=O)CC2CCCC2)c1 | -0.633
CC(C)n1c(Nc2ccccc2)nc2ccccc21 | -1.84
CN(C(=O)c1ccc2c(c1)SC1=NS(=O)(=O)CCN12)C(c1ccccc1)c1ccccc1 | -61
Cc1noc(C)c1-c1nnc(-c2ccc(C(F)(F)F)cc2)o1 | 4.76
N#Cc1ccc(S(=O)(=O)N2CCN(CC(=O)Nc3ccccc3C(=O)NC3CC3)CC2)cc1 | -73.9
Cc1ccc(NC(=O)CCN2CCN(C/C=C/c3ccccc3)CC2)cc1.Cl | -90.9
FC(F)(F)c1ccc(-c2csc(-c3ccno3)n2)cc1 | 1.72
COc1ccc(S(=O)(=O)N2Cc3ccccc3CC2C(=O)N2CCOCC2)cc1OC (stereo not drawn) | -18.7
O=P1(Nn2cnnc2)C=C(c2ccccc2)OC(c2ccccc2)=C1 | -20.8
O=C(C[n+]1ccccc1)N/N=C/c1ccccc1[N+](=O)[O-].[Cl-] | 40.2
COc1ccc(NC(=O)CSc2nnc(-c3ccoc3C)n2CC2CCCO2)cc1 (stereo not drawn) | -5.04
